From PubChem BioAssay (Tox21) come the findings set out here.

Where “and” joins values, the source holds several entries; their conditions need not be identical. Equal values may be shown once. Records with an inconclusive call do not appear. Calls of active or inactive are those of the source. Calls follow the shape of the dose curve; as a rule, active = well fitted cell-killing curve with a large enough effect in the repeat runs; inconclusive = weak or mixed curves, or effect the other way; inactive = no such curve, though single readings can be large or run the other way.
% is scaled to controls: 0 for no effect and ±100 for the full control effect; potency is read from the fitted curve at half-maximal effect.

A short description of the test: qHTS assay to identify small molecule antagonists of the peroxisome proliferator-activated receptor gamma (PPARg) signaling pathway - cell viability counter screen (AID 743194). Also: nearly all actives have a fitted effect of over 55% in size. As to conditions: PPARg-bla HEK293H viability, CellTiter-Glo luminescence, 17 h; Potency: co-treated with 50 nM rosiglitazone unless noted; series mostly up to 62.6 µM; activity change, negative = cytotoxicity: at the top concentration. An excerpt: U.S. Tox21 Program National Center for Advancing Translational Sciences [NCATS] NIH Chemical Genomics Center [NCGC] U.S. Environmental Protection Agency [EPA] National Institutes of Environmental Health Sciences [NIEHS] National Toxicology Program [NTP] U.S. Food and Drug Administration [FDA] Tox21 Assay Overview: The peroxisome proliferator-activated receptors (PPARs) are lipid-activated transcription factors of the nuclear receptor superfamily with three distinct subtypes namely PPAR alpha, PPAR delta (also called PPAR beta) and PPAR gamma (PPARg). All these subtypes heterodimerize with Retinoid X receptor (RXR) and these heterodimers regulate transcription of various genes. PPAR-gamma receptor (glitazone receptor) is involved in the regulation of glucose and lipid metabolism. To identify the compounds that activate PPAR-gamma signaling, GeneBLAzer PPAR gamma UAS-bla HEK293H cell line (Invitrogen, Carlsbad, CA, USA) containing a beta-lactamase reporter gene under the control of an Upstream Activator Sequence (UAS) was used to screen the Tox21 compound library. The cytotoxicity of the Tox21 compound library against the PPARg-bla cell line was tested in parallel by measuring the cell viability using CellTiter-Glo assay in the same wells.
Tox21 Assay Protocol Summary: PPARg-bla cells were dispensed at 3000 cells/5uL/well in 1536-well black wall/clear bottom plates using a Multidrop Combi (Thermo Fisher Scientific, Waltham, MA) dispenser. After the assay plates were incubated at 37 C and 5% CO2 for 5 h, 23 nL of compounds dissolved in DMSO, positive controls or DMSO only was transferred to the assay plate by a Pintool station (Kalypsys, San Diego, CA), followed by addition of 1ul Rosiglitazone (50 nM, final concentration in the wells). The assay plates were incubated at 37 C for 17 h, and then 1 uL of LiveBLAzerTM B/G FRET substrate was added using a Bioraptr Flying Reagent Dispenser (FRD) workstation (Beckman Coulter, Indianapolis, IN, USA). The assay plates were incubated at room temperature for 1 h and fluorescence intensity was measured by an Envision plate reader (PerkinElmer, Shelton, CT). For cell viability readout that measures cytotoxicity, 4 ul/well of CellTiter-Glo reagent was added into the assay plates using a Flying Reagent Dispenser. After 30 min incubation at room temperature, the luminescence intensity in the plates was measured using a ViewLux plate reader (PerkinElmer).
(qHTS replaces the single test concentration by a dilution series.)
On to `BrC(Br)Br`, for which the “activity change, negative = cytotoxicity” value was 14.4% (inactive).
Regarding `O=C(Nc1ccc2[nH]ccc2c1)c1cc2cc(F)ccc2n1Cc1cccc(F)c1`, the Potency is 19.5 µM (active).
Turning to `C[C@H]1O[C@@H](O[C@H]2[C@@H](O)C[C@H](O[C@H]3[C@@H](O)C[C@H](O[C@H]4CC[C@@]5(C)[C@H](CC[C@@H]6[C@@H]5CC[C@]5(C)[C@@H](C7=CC(=O)OC7)CC[C@]65O)C4)O[C@@H]3C)O[C@@H]2C)C[C@H](O)[C@@H]1O`, the Potency is 7.8 nM (active) and 33.5 nM (active).
For the compound `S=C=Nc1cccc2ccccc12`, the “activity change, negative = cytotoxicity” value was -4.15% (inactive).
As to `CN(C)S(=O)(=O)N(SC(F)(Cl)Cl)c1ccccc1`, the Potency was 3.89 µM (active).
With `Cc1c(Cl)c(=O)oc2cc(OP(=O)(OCCCl)OCCCl)ccc12`, the “activity change, negative = cytotoxicity” value was -7.82% (inactive).
The same measure, in the same setting: in the case of `c1ccc2c(c1)OCC(C1=NCCN1)O2` (stereo not given) it was 14.6% (inactive).
As to `O=C(CCl)Nc1ccccc1`, the Potency was 15.5 µM (active).
`COc1ccc(OC)c(CC(C)N)c1` (stereo not given): the “activity change, negative = cytotoxicity” value is -12.6% [at 81.1 µM] (inactive).
Take `C=CC(=O)OCC(COC(=O)C=C)(COC(=O)C=C)COC(=O)C=C`: the Potency is 6.92 µM (active).
As to `CC(=O)/C=C/c1ccc2c(c1)OCO2`, the “activity change, negative = cytotoxicity” value was -2.18% [at 81.1 µM, co-treated with 50 nM rosiglitazone] (inactive).
On the same count and under the same terms, in the case of `CC(C)[C@H](C(=O)OC(C#N)c1cccc(Oc2ccccc2)c1)c1ccc(OC(F)F)cc1` (stereo not given in full) it was -9.17% (inactive).
`O=C(O)C1C2CCC(O2)C1C(=O)O` (stereo not given): the Potency entry is “inactive”.
For `O=c1oc2ccccc2c(O)c1Cc1c(O)c2ccccc2oc1=O`, the “activity change, negative = cytotoxicity” value was -9.13% (inactive).
As to `O=C1c2ccccc2C(=O)C1C(=O)C(c1ccccc1)c1ccc(Cl)cc1` (stereo not given), the Potency is 11 µM (active).
With `COc1ccc(N)cc1N`, the Potency is 21 µM (active).
Consider `CC[C@H]1C[C@@H]2C[C@H]3c4[nH]c5ccc(OC)cc5c4CCN(C2)[C@@H]13`, for which the “activity change, negative = cytotoxicity” value was 0.425% [at 81.1 µM] (inactive).
As to `O=C(O)c1cc[c]([Hg][Cl])cc1`, the Potency is 38.9 µM (active).
On to `c1ccc2cc3c(cc2c1)-c1cccc2cccc-3c12`, for which the “activity change, negative = cytotoxicity” value was 0.315% (inactive).
Turning to `CC(C)CC(C)(c1ccc(O)cc1)c1ccc(O)cc1`, the Potency is 61.7 µM (active).
On the same count and under the same terms, in the case of `C[C@@H]1CC[C@@]2(OC1)O[C@H]1[C@@H](O)[C@H]3[C@@H]4CC[C@H]5C[C@@H](O[C@@H]6O[C@H](CO)[C@H](O[C@@H]7O[C@H](CO)[C@@H](O)[C@H](O[C@@H]8OC[C@@H](O)[C@H](O)[C@H]8O)[C@H]7O[C@@H]7O[C@H](CO)[C@@H](O)[C@H](O[C@@H]8O[C@H](CO)[C@@H](O)[C@H](O)[C@H]8O)[C@H]7O)[C@H](O)[C@H]6O)[C@H](O)C[C@]5(C)[C@H]4CC[C@]3(C)[C@H]1[C@@H]2C` it was 23.2 µM (active).
`CCCCCCCCCCCCCN1CC(C)OC(C)C1` (stereo not given): the “activity change, negative = cytotoxicity” value was -20.4% (inactive).
Same read-out and setting: in the case of `COc1cc(C=O)cc2c1[C@H](COC(N)=O)[C@]1(OC(C)=O)ON2C[C@H]2[C@@H]1N2C(C)=O` it was -12.3% (inactive); in that of `FC(Cl)(Cl)Cl`, 7.23% (inactive); in that of `CNC(C)Cc1ccc2c(c1)OCO2` (stereo not given), 3.9% [at 81.1 µM] (inactive).
`Oc1ccc(C(c2ccc(O)cc2)(C(F)(F)F)C(F)(F)F)cc1`: the Potency is 43.6 µM (active).
Regarding `Clc1ccc(C(Cl)(Cl)Cl)c(Cl)c1`, the “activity change, negative = cytotoxicity” value was 0.208% [at 81.1 µM, co-treated with 50 nM rosiglitazone] (inactive).
As for `CC(=O)[O-].CC(=O)[O-].O.O.[Cd+2]`, the Potency was 0.682 µM (active).
Consider `O=[N+]([O-])O.O=[N+]([O-])O.[Cd]`, for which the Potency was 0.155 µM (active).
With `CC(=O)OC1(c2ccccc2)CCN(CCc2ccccc2)CC1`, the “activity change, negative = cytotoxicity” value was -0.0606% [at 81.1 µM] (inactive).
For the compound `COc1ccc(/C(=C/C(=O)N2CCOCC2)c2ccc(Cl)cc2)cc1OC`, the “activity change, negative = cytotoxicity” value was 25.5% (inactive).
For the compound `CCCCCCCCCCCCCCC(Br)C(=O)O` (stereo not given), the Potency is 43.6 µM (active).
With `CC1(C)CC/C(=C/c2ccc(Cl)cc2)C1(O)Cn1cncn1` (stereo not given), the “activity change, negative = cytotoxicity” value is -2.06% [at 81.1 µM, co-treated with 50 nM rosiglitazone] (inactive).
As to `CCCCCCCCCCCCCCCC[N+](C)(C)C`, the Potency is 18.8 µM (active) and 29.8 µM (active).
Turning to `Clc1ccc(CSC(Cn2ccnc2)c2ccc(Cl)cc2Cl)cc1` (stereo not given), the Potency is 29.8 µM (active).
As to `CC(C)CC(C)Nc1ccc(Nc2ccccc2)cc1` (stereo not given), the Potency was 42.9 µM (active).
Consider `O=CC(Br)(Br)Br`, for which the Potency was 6.14 µM (active).
Consider `N#CNC#N`, for which the “activity change, negative = cytotoxicity” value was -5.62% [at 81.1 µM, co-treated with 50 nM rosiglitazone] (inactive).
On to `Clc1ccc(COC(Cn2ccnc2)c2ccc(Cl)cc2Cl)cc1` (stereo not given), for which the Potency is 20.4 µM (active) and 19.4 µM (active) and 29.8 µM (active).
For `CCCCCCCCCBr`, the “activity change, negative = cytotoxicity” value is -0.707% [at 81.1 µM, co-treated with 50 nM rosiglitazone] (inactive).
